Screens: PubChem, several laboratories
WT yeast gro inh: growth inhibition of WT yeast, mitochondrial fusion screen | inhibition, % at 10 µM | 190,000 tested, 2.1% active | mitochondrial fusion phenotypic screen, WT strain; in the data active means inhibition above about 58%; tested in S. cerevisiae
Lmaj promast: inhibitors of Leishmania major promastigote growth | inhibition, % at 10 µM | AID 1063 | Leishmania major promastigotes, resazurin fluorescence viability | 200,000 tested, 9% active; in the data active means inhibition above about 50%;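 further: promastigotes grown with compound for 44 hours at 28 °C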
Arbovirus anti: blocks arbovirus infection; arbovirus infection cell-based antiviral screen; 200,000 tested, 0.37% active; inhibition, % at 10 µM; in the data active means inhibition above about 30%
CHOP inh: CHOP inhibition in unfolded protein response; inhibition, % at 10 µM; CHO-K1 CHOP-promoter luciferase, tunicamycin-induced, 15-18 h; AID 2732; 220,000 tested, 3.8% active;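 active means compounds that reduced the stress-induced luciferase reporter signal by more than about 70% of percent inhibition, limit read from the data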
Each line names hits and unclear results; the compound was inactive in the other large screens. Only some compounds are listed: those with a hit (about 12% of all), similar ones and a draw of the others.

OCC1(Cc2ccc(Cl)cc2)CCN(Cc2ccc(F)c(F)c2)CC1	none (no result: WT yeast gro inh, Lmaj promast, Arbovirus anti)
CCCCCCc1nc2ccccc2c(=O)n1NC(=O)c1c(O)c2cccc3c2n(c1=O)CCC3	WT yeast gro inh 65, CHOP inh 85
CN1Cc2ccccc2CC1CNCc1c(C(=O)N2CCCC2)nc2ccccn12 (stereo not drawn)	none
CCOC(=O)C(C(=O)OCC)C(C[N+](=O)[O-])c1ccccc1 (stereo not drawn)	none
Cc1ccccc1N1CCN(Cc2c[nH]c3ccccc23)CC1	Lmaj promast 71.5
COc1ccc(-n2ncc3c(SCC(=O)N4CCN(c5ccccc5OC)CC4)ncnc32)cc1	none
COc1ccc(N(CC(=O)Nc2cccc(OC)c2)S(=O)(=O)c2c(C)nn(C)c2C)cc1	Lmaj promast 57
COc1ccccc1N=Cc1c(C)c(C#N)c2[nH]c3ccccc3n2c1=O	CHOP inh 84
CN1CCN(c2ccc(NC(=O)c3ccc(C#N)cc3F)cc2Cl)CC1	none
O=C(CSc1nc2c(cnn2-c2ccccc2)c(=O)[nH]1)N1N=C(c2cccs2)CC1c1ccc(F)cc1 (stereo not drawn)	Lmaj promast 69
CCCCCCCCSc1nnc(CSc2nc3nc(C)cc(C)n3n2)o1	Lmaj promast 67
COC(=O)Cc1ccc(NC(=S)NCc2ccccc2OC)cc1	none
Cc1cc(C)nc(N2CCC(C(=O)N3CCN(c4cc(Cl)ccc4C)CC3)CC2)n1	WT yeast gro inh 71.7
CN1CCN(S(=O)(=O)c2ccc(N3CCc4ccccc4C3)nc2)CC1	Lmaj promast 94
CCOC(=O)c1sc2ncn(C(CC)C(=O)OCC)c(=O)c2c1C (stereo not drawn)	Lmaj promast 99
CCN(CC)CCSc1nnc2c3cc(C)ccc3n(Cc3ccccc3)c2n1	none (no result: WT yeast gro inh, Lmaj promast, Arbovirus anti)
OCC1(CCCc2ccccc2)CCN(Cc2ccc(F)cc2)CC1	Lmaj promast 91.3
O=C(CNC(=O)C1COc2ccccc2O1)N/N=C/c1ccc(O)cc1O (stereo not drawn)	Lmaj promast 98
CC(=O)N/C(=C/c1ccc(OS(=O)(=O)c2ccc(C)cc2)cc1)C(=O)Nc1ccc(C(=O)O)cc1	none (no result: WT yeast gro inh, Lmaj promast, Arbovirus anti)
CCN1N=C(C)C=C(c2ccccc2)n2c1nc1ccccc12	none (no result: WT yeast gro inh, Lmaj promast, Arbovirus anti)
COc1cccc(-n2nnnc2SCC(=O)NC2CCCC2)c1	none
CCc1ccc(-c2nc(CN3CCC(C(=O)N4CCN(c5ccccc5)CC4)CC3)c(C)o2)cc1	WT yeast gro inh 66, Lmaj promast 82, CHOP inh 98
COc1cc(/C=N/NC(=O)COc2ccc(-n3cnnn3)cc2)ccc1OCC(N)=O	none (no result: WT yeast gro inh, Lmaj promast, Arbovirus anti)
Cc1ccc(CNC(=O)C(Cc2ccccc2)NS(=O)(=O)c2ccc(Br)s2)cc1 (stereo not drawn)	WT yeast gro inh 81
CC1CCCN(CCCOc2ccc([N+](=O)[O-])cc2)C1 (stereo not drawn)	Lmaj promast 89
Cc1ccccc1CCN(C(=O)Cn1nnc2ccccc21)C(C(=O)NCC1CCCO1)c1nc2ccccc2n1C (stereo not drawn)	CHOP inh 82
Cc1c(Cc2ccccc2)sc(NC(=O)C(C)(C)C)c1C(N)=O	none
CSc1n[nH]c2nc3c(c(=O)n12)C1(CCCC1)Cc1ccccc1-3	none
O=C1CC(c2ccccc2)CC(O)=C1C=Nc1ccccc1 (stereo not drawn)	none
O=C(CCN1C(=O)/C(=C\c2cccs2)SC1=S)NC1=NCCS1	WT yeast gro inh 76
O=[N+]([O-])c1cccc2c(N3CCCC3)ccnc12	Lmaj promast 88
COc1ccc2c(c1)CC1c3c(cc4c(c3-2)OCO4)CC[N+]1(C)[O-] (stereo not drawn)	none (no result: WT yeast gro inh, Lmaj promast, Arbovirus anti)
O=C1N(CCCN2C(=O)C3(OCCO3)c3ccccc32)c2ccccc2C12OCCO2	none
CC(NCC(O)COCc1ccc(Cl)cc1)c1ccccc1 (stereo not drawn)	none
Cc1ccc(C(=O)NCCc2ccc(S(N)(=O)=O)cc2)cc1[N+](=O)[O-]	none
CN=C1S/C(=C\c2cc(C)n(-c3ccccc3F)c2C)C(=O)N1C	WT yeast gro inh 73, Lmaj promast 62, CHOP inh 96
COc1ccc(CC2(CO)CCN(Cc3cccc(OC)c3OC)CC2)cc1	none
COc1ccc(OCc2cccc(C(=O)NN)c2)cc1	CHOP inh 72
COc1cc(CNCCCN2CCOCC2)c(Br)cc1OCC(=O)Nc1ccccc1C	Lmaj promast 57
CS(=O)(=O)N(CC(=O)N1CCN(Cc2ccc3c(c2)OCO3)CC1)Cc1ccc(Cl)cc1	Lmaj promast 98.4
CC(C)=CCC/C(C)=C/C=N/NC(=O)c1ccc([N+](=O)[O-])cc1	none
Cc1nn2c(-c3cccc(NC(=O)CSc4nc5ccccc5o4)c3)nnc2c2ccccc12	none
COC(=O)c1ccc(CN2CCCC(CCC(=O)NCc3ccc(C)o3)C2)cc1 (stereo not drawn)	Lmaj promast 77
COc1ccc(C2C(C(=O)c3ccccc3)=C(C)Nc3nc4ccccc4n32)c(OC)c1 (stereo not drawn)	Lmaj promast 87
O=C(CC1S/C(=N/N=C/c2c[nH]c3ccccc23)NC1=O)Nc1ccccc1 (stereo not drawn)	Lmaj promast 79
CC1CCCN(C(=O)C(C)Sc2nc(-c3ccccc3)cc(C(F)(F)F)n2)C1 (stereo not drawn)	none
Cc1cccc(-n2c(C)cc(/C=C3\C(=N)N4N=C(CC(C)C)SC4=NC3=O)c2C)c1	Lmaj promast 59
